Laboratory results as given in PubChem BioAssay AID2315 (National Center for Advancing Translational Sciences (NCATS), 2010).
About 27,000 (9.3%) of roughly 290,000 compounds were called active. This is one part of a sample in which actives are shown more often than they occur. Unmarked numbers belong to inactive results. No stated cut-off is given here; in the data, active means inhibition mostly above about 28% (no sharp cut-off); inactive means mostly below about 43%.

Experiment: A qHTS for Small Molecule Inhibitors of Shiga Toxin; further: 0% is about no effect
Details: Vero cells, Shiga toxin protein synthesis inhibition reporter; at 38.7 µM, stronger effect = higher value

SMILES | inhibition
C=C(C)CSc1nnc(-c2ccc(C)cc2)n1N | 130% (active)
CCc1cccc(C)c1N1C(=O)CN(Cc2ccccc2)C1=S | -3.04%
Cc1cc(Br)ccc1NC(=O)c1sc2ncn(CC(=O)N3CCN(c4ccccn4)CC3)c(=O)c2c1C | -6.73%
CNC(=O)C1CCN(S(=O)(=O)c2c(C)noc2/C=C/c2cccc(C)c2)CC1 | -9.45%
COc1ccc2c(Cl)c(-c3nnco3)sc2c1 | -0.739%
Cc1c(NC(=O)Nc2cccc([N+](=O)[O-])c2)c(=O)n(-c2ccccc2)n1C | -5.21%
COC(=O)c1sccc1NC(=O)c1ccc(Cl)cc1 | -2.96%
CC(=O)N1c2ccc(S(=O)(=O)N3CCCC(C(=O)Nc4ccc(C)cc4C)C3)cc2CC1C (stereo not drawn) | -2.6%
O=[N+]([O-])c1ccc(N/N=C/c2ccccc2)cc1 | 60.4% (active)
OCCCN1c2ccccc2Nc2nnc(-c3ccccc3)cc21 | 57.2% (active)
Cc1cc(C)n(S(=O)(=O)c2cccc([N+](=O)[O-])c2)n1 | -4.69%
O=C(Nc1ccc2c(c1)OCCO2)c1cnccn1 | 42.2%
O=C(C1CCN(Cc2ccc(Cl)cc2)CC1)N1CCN(Cc2ccc3c(c2)OCO3)CC1 | -7.69%
Cc1ccc(CCNC(=O)c2ccc3nc4ccccc4c(=O)n3c2)cc1 | 5.74%
O=C(OCc1ccc([N+](=O)[O-])cc1)c1ccccn1 | 1.67%
NC(=O)COc1ccc(C23CC4CC(CC(C4)C2)C3)cc1 | 58.8% (active)
Cc1nc([N+](=O)[O-])cn1CC(=O)Nc1ccc2c(c1)OCO2 | -7.53%
COc1ccccc1Oc1nc(-c2cccnc2)nc2ccccc12 | 10.4%
Cc1cc(=O)oc2c(C)c(OC(C)C(=O)NC3CCN(Cc4ccccc4)CC3)ccc12 (stereo not drawn) | -5.37%
Nc1cc(N)nc(SCc2cccc(F)c2)n1 | 62.3% (active)
COC(=O)c1ccc(NC(=O)CSc2nnc(C3CC3)n2C)cc1 | 17.5%
COc1ccc(CNc2nccs2)cc1 | -0.77%
COc1ccc(Br)cc1C(=O)Nc1cccc(C)c1C | 26.5%
COc1cccc(-n2cc3c(c2-c2ccccc2)c(=O)n(C)c(=O)n3C)c1 | 104% (active)
CCCNC(=O)CSc1nc(Cc2ccccc2)nc2ccccc12 | -9.69%
O=C(Cc1ccccc1)N1CCN(S(=O)(=O)c2ccc([N+](=O)[O-])cc2)CC1 | -23.6%
CCCCCc1ccc(-c2ccc(C(=O)O)cc2)nc1 | 71.9% (active)

SMILES | inhibition
Cc1cc(-c2ccc(S(=O)(=O)N3CCN(c4cccc(C(F)(F)F)c4)CC3)s2)on1 | -3.9%
Cc1ccc(OCc2n[nH]c(=S)n2-c2ccc(C)cc2)cc1 | -9.95%
O=S(=O)(NC1CCCCC1N1CCC(O)CC1)c1ccc(Cl)cc1 (stereo not drawn) | -13.2%
Cc1ccc(NC(=O)OCCNC(=O)c2ccncc2)cc1 | 47.9%
CCCCCC1CC(COc2ccccc2)OC1=O (stereo not drawn) | -10.6%
CS(=O)(=O)N(CC(=O)Nc1ccc(F)cc1)C1CCCCC1 | 18.9%
Cc1n[nH]c(=O)nc1N/N=C/c1cccs1 | 29.8% (active)
CN(Cc1ccc2nsnc2c1)Cc1nc(Cc2cccc(F)c2)no1 | 1.39%
COCc1c(C(=O)N/N=C(\C)c2ccncc2)nnn1-c1nonc1N | -3.05%
CCN(CC)CCN1C(=O)C(=O)/C(=C(/O)c2ccc(OC)c(OC)c2)C1c1ccccn1 (stereo not drawn) | 59.8%
Cn1ncc2c(N3CCCCC3)nc(NCCCO)nc21 | 1.02%
CC(=O)Nc1ccc(NC(=S)NC(=O)/C=C/c2ccccc2)cc1 | 5.78%
CCCC(=O)Nc1cccc(-c2cn3ccsc3n2)c1 | 22.4%
O=C(CN1CCC(NC(=O)Nc2ccccc2)CC1)Nc1cccc([N+](=O)[O-])c1 | -6.37%
CCOC(=O)Cn1c(=O)sc2cccc(Cl)c21 | -13.7%
CCn1c(COc2ccccc2)nnc1SCC(=O)Nc1ccc2c(c1)OCCO2 | 4.75%
COc1ccc2nc(Nc3nc(-c4cc5ccccc5oc4=O)cs3)sc2c1 | 61.7%
Cc1cc(-c2csc(N)n2)c(C)n1Cc1ccccc1 | 28.2% (active)
Cc1ccc(CNC(=O)C2CCN(S(=O)(=O)c3ccc4nc5c(c(C(=O)O)c4c3)CC(C)CC5)CC2)cc1 (stereo not drawn) | 19.6%
O=C(c1ccc(CS(=O)(=O)c2ccccc2)o1)N1CCN(c2ccccc2)CC1 | -5.16%
CC(C)(C)c1ccc(Oc2ccc(N)cc2)cc1 | -23.2%
Cc1ccc(CN(CC(=O)NC2CCCCC2)C(=O)c2csnn2)cc1 | -2.02%
CCc1ccc(NC(=O)CN2C(=O)CSC2=O)cc1 | 53.9% (active)
COc1cccc(C(=O)Nc2nc3ccc(S(C)(=O)=O)cc3s2)c1 | 92.7% (active)
COc1cc(C(=O)NN(CCC#N)C2=NS(=O)(=O)c3ccccc32)cc(OC)c1OC | -7%
O=C(O)c1cc(S(=O)(=O)N(Cc2ccccc2)c2cccc(C(F)(F)F)c2)ccc1Cl | -2.31%
